Reference: PubChem BioAssay (Tox21)
Results filed as inconclusive are left out. Calls of active or inactive are those of the source. Unless noted, calls follow the shape of the dose curve; as a rule, active = well fitted curve in the direction sought with a large enough effect in the repeat runs; inconclusive = weak or mixed curves; inactive = flat fitted curve, though single readings scatter.

Assays:
[1] = qHTS assay to test for compound auto fluorescence at 535 nm (green) in HEK293 cells (AID 720680)
[2] = qHTS assay to test for compound auto fluorescence at 535 nm (green) in HEK293 cell free culture (AID 720682)
Outline: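 Read-out: 485/535 nm fluorescence intensity, calibrated against fluorescein. Medium only (DMEM + 10% FBS, no cells); test compound or DMSO vehicle added by pintool before plate reading.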

[3] = qHTS assay to test for compound auto fluorescence at 590 nm (red) in HEK293 cell free culture (AID 720683)
Outline: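 Tox21 10K library compounds were pinned into cell-free DMEM with 10% FBS and fluorescence was read at excitation 540 nm. Activity is expressed as Rose Bengal sodium equivalency.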

[4] = qHTS assay to test for compound auto fluorescence at 590 nm (red) in HepG2 cell free culture (AID 720684)
Outline: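 Readout: intrinsic compound fluorescence at 590 nm emission after 540 nm excitation, scaled to Rose Bengal sodium. Matrix was cell-free MEM with 10% FBS; DMSO vehicle wells served as control.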

[5] = qHTS assay to test for compound auto fluorescence at 460 nm (blue) in HepG2 cell free culture (AID 720685)
Outline: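 Cell-free plates of MEM plus 10% FBS received 23 nL compound or DMSO vehicle; blue-channel (405/460 nm) intensity scored against triamterene as reference fluorophore.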

[6] = qHTS assay to test for compound auto fluorescence at 535 nm (green) in HepG2 cell free culture (AID 720686)
[7] = qHTS assay to test for compound auto fluorescence at 460 nm (blue) in HepG2 cells (AID 720687)
Outline: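 Cells (2,000/well in MEM with 10% FBS) attached overnight at 37 C, then were exposed to compound or DMSO for 1 hr at 37 C, 5% CO2. Fluorescence read at Ex/Em 405/460 nm, expressed as triamterene-equivalent signal.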

[8] = molecular target: Glucocorticoid receptor (Homo sapiens) (UniProt P04150); test: qHTS assay to identify small molecule agonists of the glucocorticoid receptor (GR) signaling pathway (AID 720691; active = well fitted activation curve with a large enough effect in the signal ratio in the repeat runs, not every such curve was filed as active; the % refers to the signal ratio)
Glucocorticoid receptor (Homo sapiens), sequence (P04150 whole entry, looked up): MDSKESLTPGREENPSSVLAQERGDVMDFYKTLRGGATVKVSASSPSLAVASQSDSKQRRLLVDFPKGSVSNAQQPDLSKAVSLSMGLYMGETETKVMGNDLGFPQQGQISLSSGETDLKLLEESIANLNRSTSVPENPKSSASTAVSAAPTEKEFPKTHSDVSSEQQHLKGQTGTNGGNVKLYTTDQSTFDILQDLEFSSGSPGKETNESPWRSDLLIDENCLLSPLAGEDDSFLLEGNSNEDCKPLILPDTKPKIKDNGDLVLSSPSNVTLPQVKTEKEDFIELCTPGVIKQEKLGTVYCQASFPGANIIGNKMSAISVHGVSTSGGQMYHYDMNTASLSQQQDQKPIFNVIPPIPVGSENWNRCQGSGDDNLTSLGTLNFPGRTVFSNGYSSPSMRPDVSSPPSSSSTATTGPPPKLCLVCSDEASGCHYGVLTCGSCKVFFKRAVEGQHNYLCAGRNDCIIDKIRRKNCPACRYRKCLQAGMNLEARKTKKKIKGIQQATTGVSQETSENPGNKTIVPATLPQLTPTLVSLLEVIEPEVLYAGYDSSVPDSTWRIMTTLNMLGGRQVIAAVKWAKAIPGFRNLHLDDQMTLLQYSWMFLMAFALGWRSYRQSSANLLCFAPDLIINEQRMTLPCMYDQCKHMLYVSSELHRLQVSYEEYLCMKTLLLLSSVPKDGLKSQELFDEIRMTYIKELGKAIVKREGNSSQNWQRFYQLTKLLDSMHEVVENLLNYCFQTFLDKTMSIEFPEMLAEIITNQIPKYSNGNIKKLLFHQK
Outline: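 HeLa GR-bla reporter line; cells pre-incubated 4 h, compound in DMSO 18 h at 37 C; LiveBLAzer B/G FRET substrate 2 h RT; fluorescence intensity read-out.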

[9] = molecular target: Glucocorticoid receptor (Homo sapiens) (UniProt P04150); test: qHTS assay to identify small molecule antagonists of the glucocorticoid receptor (GR) signaling pathway (AID 720692; active = well fitted inhibition curve with a large enough effect in the signal ratio in the repeat runs, not every such curve was filed as active; the % refers to the signal ratio)
Outline: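 Read-out: beta-lactamase FRET substrate fluorescence, 2 h at room temperature, in HeLa cells stably carrying a GRE-driven bla reporter. Compounds were co-incubated with 5 nM dexamethasone agonist (final) for 18 h at 37 C.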

[10] = qHTS assay to test for compound auto fluorescence at 460 nm (blue) in HEK293 cell free culture (AID 720681)
Outline: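 Test compounds were pinned into cell-free culture medium (DMEM with 10% FBS) and fluorescence was read directly at Ex/Em 405/460 nm. Signals were expressed as fluorescence equivalents of triamterene, with DMSO vehicle as control.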
% is scaled to controls: 0 for no effect and ±100 for the full control effect.

CC(O)Cn1cnc2c1c(=O)n(C)c(=O)n2C (configuration not stated)
inactive: fluorescence, % of fluorescein [1] -0.0718% [at 18.6 µM] | activity change [2] -0.0176% [at 18.6 µM] | fluorescence, % of fluorescent control [3] 0.243% [at 18.6 µM] | fluorescence, % of Rose Bengal [4] -0.131% [at 18.6 µM] | fluorescence, % of fluorescent control [5] -0.0952% [at 18.6 µM] | fluorescence, % of fluorescein control [6] -0.0191% [at 18.6 µM]

O=C1OC(=O)c2c(Br)c(Br)c(Br)c(Br)c21
inactive: outcome [1] | outcome [2] | outcome [3] | outcome [4] | Potency [5] | outcome [6] | Potency [7] | Potency [8] | Potency [9]

O=c1[nH][nH]c(=O)c2cc([N+](=O)[O-])ccc12
inactive: outcome [1] | outcome [2] | outcome [4] | outcome [6] | Potency [7] | Potency [8] | Potency [9]

CCN(CC)C(=O)/C(C#N)=C/c1cc(O)c(O)c([N+](=O)[O-])c1
inactive: outcome [1] | outcome [2] | outcome [3] | outcome [4] | Potency [5] | Potency [7]

CS(=O)(=O)c1ccc([C@@H](C[C@H]2CCC(=O)C2)C(=O)Nc2cnccn2)cc1Cl
inactive: outcome [1] | outcome [2] | outcome [3] | outcome [4] | Potency [5] | Potency [7] | Potency [8] | Potency [9]

CCCCCCC(O)CCOC(C)=O (configuration not stated)
inactive: outcome [1] | outcome [2] | outcome [3] | outcome [4] | Potency [5] | outcome [6] | Potency [7]

O=C(C(=O)c1ccco1)c1ccco1
inactive: outcome [1] | outcome [2] | outcome [3] | outcome [4] | Potency [5] | Potency [7] | Potency [8] | Potency [9]

COc1ccc(-c2cc(C(F)F)nn2-c2ccc(S(N)(=O)=O)cc2)cc1F
inactive: outcome [1] | outcome [2] | outcome [4] | Potency [5] | outcome [6] | Potency [7]

O=C(/C=C/c1ccc([N+](=O)[O-])cc1)c1ccccc1
inactive: Potency [10] | outcome [2] | outcome [3] | outcome [4] | Potency [5] | outcome [6] | Potency [7] | Potency [8]

CC1C(C)(C)C2=C(C(=O)CCC2)C1(C)C (configuration not stated)
inactive: outcome [1] | outcome [2] | outcome [3] | outcome [4] | Potency [5] | outcome [6] | Potency [7] | Potency [8] | Potency [9]

Cc1ccc(NC(=O)N(C)C)cc1NC(=O)N(C)C
inactive: outcome [1] | outcome [2] | outcome [3] | outcome [4] | Potency [5] | outcome [6] | Potency [7] | Potency [8] | Potency [9]

CCN(CC)c1ccc(C(=C2C=CC(=[N+](CC)CC)C=C2)c2ccc(S(=O)(=O)O)cc2S(=O)(=O)[O-])cc1
inactive: outcome [1] | outcome [2] | outcome [3] | outcome [4] | outcome [6] | Potency [7] | Potency [8] | Potency [9]

COc1cc(OC)c2ccc(=O)oc2c1
inactive: outcome [1] | outcome [2] | outcome [3] | outcome [4] | outcome [6]

O=C(NS(=O)(=O)/C=C/c1ccccc1)c1ccc(F)cc1Cl
inactive: outcome [1] | outcome [2] | outcome [3] | outcome [4] | Potency [5] | outcome [6] | Potency [7]

O=C(O)CCC(=O)OC[C@@H](NC(=O)C(Cl)Cl)[C@H](O)c1ccc([N+](=O)[O-])cc1
inactive: outcome [1] | outcome [2] | outcome [3] | outcome [4] | Potency [5] | outcome [6] | Potency [8] | Potency [9]

CCOCCC(=O)OCC
inactive: outcome [1] | outcome [2] | outcome [3] | outcome [4] | Potency [5] | outcome [6] | Potency [7]

Cc1c(C2(c3cc(Br)c(O)c(Br)c3C)OS(=O)(=O)c3ccccc32)cc(Br)c(O)c1Br
inactive: outcome [1] | outcome [2] | outcome [3] | outcome [4] | Potency [5] | outcome [6] | Potency [8]

CC(=O)Oc1cccc(O)c1
inactive: outcome [1] | outcome [2] | outcome [3] | outcome [4] | Potency [5] | outcome [6] | Potency [7] | Potency [8]

FC(F)(F)C(F)(F)C(F)(F)C(F)(F)CCI
inactive: outcome [1] | outcome [2] | outcome [4] | Potency [5] | outcome [6] | Potency [8] | Potency [9]

CCC(=O)OCc1ccc(OC)cc1
inactive: outcome [1] | outcome [2] | outcome [3] | outcome [4] | Potency [5] | outcome [6] | Potency [7] | Potency [8] | Potency [9]

CCC(Cl)CC(Cl)C(Cl)C(Cl)C(Cl)C(C)Cl (configuration not stated)
inactive: fluorescence, % of fluorescein [1] 0.0197% [at 13.4 µM] | activity change [2] -0.0067% [at 13.4 µM] | fluorescence, % of fluorescent control [3] -0.0269% [at 13.4 µM] | fluorescence, % of Rose Bengal [4] 0.0345% [at 13.4 µM] | fluorescence, % of fluorescent control [5] 0.066% [at 13.4 µM] | fluorescence, % of fluorescein control [6] -0.002% [at 13.4 µM] | fluorescence, % of fluorescent control [7] 0.0691% [at 13.4 µM] | activation [8] -0.909% [at 15 µM] | Potency [9]

O=C(c1ccccc1)c1ccc(O)cc1
inactive: outcome [1] | outcome [2] | outcome [3] | outcome [4] | Potency [5] | outcome [6] | Potency [7] | Potency [8] | Potency [9]

COc1ccc(-n2nc(C(F)F)cc2-c2ccc(S(C)=O)cc2)cc1 (configuration not stated)
inactive: outcome [1] | outcome [2] | outcome [4] | Potency [5] | outcome [6] | Potency [7] | Potency [8] | Potency [9]

O=C(Nc1ccc(C(=O)O)c(O)c1)c1ccccc1
inactive: Potency [10] | outcome [2] | outcome [3] | outcome [4] | Potency [5] | outcome [6] | Potency [7]

O=C(c1ccccc1)C1CCC1
inactive: outcome [1] | outcome [2] | outcome [3] | outcome [4] | Potency [5] | outcome [6] | Potency [7] | Potency [8]

O=C(O)/C=C/c1ccc(O)c(O)c1
inactive: outcome [1] | outcome [2] | outcome [3] | outcome [4] | Potency [5] | Potency [7] | Potency [8] | Potency [9]

CCC(C)(C)C(=O)O
inactive: outcome [1] | outcome [2] | outcome [3] | outcome [4] | Potency [5] | outcome [6] | Potency [7] | Potency [8] | Potency [9]

COc1ccc(C(=O)NCc2ccc(OCCN(C)C)cc2)cc1OC
inactive: Potency [10] | outcome [2] | outcome [3] | outcome [4] | Potency [5] | outcome [6] | Potency [7] | Potency [8] | Potency [9]

CCC(CO)(CO)[N+](=O)[O-]
inactive: outcome [2] | outcome [3] | outcome [4] | Potency [5] | outcome [6] | Potency [7] | Potency [8]

CCCOC(=O)c1c(Cl)c(Cl)c(Cl)c(Cl)c1C(=O)OCCC
inactive: outcome [2] | outcome [3] | outcome [4] | Potency [5] | outcome [6] | Potency [7] | Potency [8] | Potency [9]

CC(=O)OCC(C)C
inactive: Potency [10] | outcome [2] | outcome [3] | outcome [4] | Potency [5] | outcome [6] | Potency [7] | Potency [9]

CC1CCC(C(C)CS)CC1S (configuration not stated)
inactive: Potency [10] | outcome [2] | outcome [3] | outcome [4] | Potency [5] | outcome [6] | Potency [7] | Potency [8]
